We go through eight compounds from PubChem BioAssay (NCI).

Some test systems named below: NCI-H23 lung; NCI-H226 lung; HOP-62 NSCLC; NCI-H460 lung; HOP-92 NSCLC; NCI-H522 lung; A549/ATCC NSCLC; 786-0 renal; COLO 205 colon; DU-145 prostate; K-562 leukemia; MALME-3M melanoma; MDA-MB-231 breast; RXF 393 renal; SF-268 CNS; SF-295 CNS; SF-539 CNS; UACC-257 melanoma; M14 melanoma.
Assay in all cases: NCI-60 one-dose screen, 48 h (100 = growth as untreated, 0 = no growth, -100 = all killed)
What all share (settings): 10 µM unless noted

Molecules are shown by their SMILES. The panel holds about 83,000 compounds, 20% with a hit somewhere; the sample as a whole holds those more often.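 The test compound was applied at a single concentration to cells in 96-well plates for 48 hours, and percent growth was recorded.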 Values without a mark were called inactive. The source made the active and inactive calls. Rule for the calls: active = growth percent below 10; inactive = the rest.

Turning to `COc1cc(/C=C/c2ccccc2)cc(OC)c1`, the growth is 86.6% with NCI-H23 lung; 92% in the assay with NCI-H226 lung; 108% in the assay on HOP-62 NSCLC; 106% in the assay with NCI-H460 lung; 69.9% with HOP-92 NSCLC; 84.1% in the assay on NCI-H522 lung. In addition, the growth in the assay with A549/ATCC NSCLC is 95.4%; in the assay on 786-0 renal it was 97.9%; with COLO 205 colon it was 114%; in the assay on DU-145 prostate it was 94.3%; in the assay with K-562 leukemia it was 93%; in the assay with MALME-3M melanoma, 105%. The growth with MDA-MB-231 breast was 91%; in the assay with RXF 393 renal, 118%; in the assay with SF-268 CNS it was 92.7%; with SF-295 CNS, 95.7%; with SF-539 CNS it was 93.1%; with UACC-257 melanoma, 103%. Moreover, the growth with M14 melanoma is 101%.
Turning to `Cc1c(C(=O)NCCN2CCOCC2)cn2ncnc(Oc3ccc(NC(=O)Nc4ccc(Cl)c(C(F)(F)F)c4)cc3)c12`, the growth in the assay on NCI-H23 lung is 13.9%; with NCI-H226 lung, 34.2%; in the assay on HOP-62 NSCLC, 20.5%; in the assay on NCI-H460 lung, 3.24% (active); with HOP-92 NSCLC it was 7.32% (active); in the assay on NCI-H522 lung, 5.61% (active). Moreover, the growth is 13.4% in the assay on A549/ATCC NSCLC; 12.3% in the assay with 786-0 renal; 42.3% in the assay with DU-145 prostate; 4.96% (active) in the assay with K-562 leukemia; -4.42% (active) in the assay with MALME-3M melanoma; 7.21% (active) in the assay on MDA-MB-231 breast. In addition, the growth is -26.8% (active) with RXF 393 renal; 29% in the assay with SF-268 CNS; -29.3% (active) in the assay with SF-295 CNS; -2.93% (active) in the assay with SF-539 CNS; 24.3% in the assay with UACC-257 melanoma; 3.71% (active) in the assay with M14 melanoma.
In the case of `CCOC(=O)c1c(C)oc2ncnc(N3CCN(C(=O)COc4ccc(C(C)(C)C)cc4)CC3)c12`, the growth is 72.5% with NCI-H23 lung; 66.5% in the assay with NCI-H226 lung; 90.8% in the assay with HOP-62 NSCLC; 91.4% in the assay with NCI-H460 lung; 62.9% in the assay on HOP-92 NSCLC; 77.9% in the assay with NCI-H522 lung. Moreover, the growth is 86% in the assay with A549/ATCC NSCLC; 99.1% in the assay on 786-0 renal; 76.9% in the assay on COLO 205 colon; 87.5% with DU-145 prostate; 53.5% with K-562 leukemia; 70.2% with MALME-3M melanoma. Moreover, the growth was 80.5% in the assay with MDA-MB-231 breast; 92.1% in the assay on RXF 393 renal; 91% in the assay on SF-268 CNS; 79.9% in the assay on SF-295 CNS; 96.1% with SF-539 CNS; 78.4% in the assay with UACC-257 melanoma. The growth in the assay on M14 melanoma was 74.5%.
Turning to `O=c1c2cc(F)ccc2sc2c(NCCCNCCO)nc3ccccc3c12`, the growth is 66.9% in the assay on NCI-H23 lung; 80.8% with NCI-H226 lung; 46.5% with HOP-62 NSCLC; -71.3% (active) in the assay with NCI-H460 lung; 3.78% (active) with HOP-92 NSCLC; 20.4% in the assay on NCI-H522 lung. Further, the growth in the assay on A549/ATCC NSCLC was 33.9%; in the assay with 786-0 renal it was 51.9%; in the assay on COLO 205 colon, -56.4% (active); in the assay on DU-145 prostate, 8.53% (active); in the assay with K-562 leukemia, -44.3% (active); with MALME-3M melanoma it was 69.5%. The growth with MDA-MB-231 breast was -33.1% (active); with RXF 393 renal it was 44.8%; in the assay with SF-268 CNS, 41.6%; in the assay with SF-295 CNS it was 65.3%; in the assay on SF-539 CNS it was -24.1% (active); with UACC-257 melanoma it was 91.2%. Besides, the growth in the assay with M14 melanoma is -79% (active).
Regarding `CCCCOc1nc2ccc(OC)cc2cc1-c1cc(-c2ccc(Cl)cc2)nc(-c2ccc(Cl)cc2)c1`, the growth in the assay on NCI-H23 lung was 102%; in the assay on NCI-H226 lung it was 103%; in the assay with HOP-62 NSCLC it was 110%; in the assay on NCI-H460 lung, 107%; in the assay on HOP-92 NSCLC, 97.6%; in the assay with NCI-H522 lung it was 98.7%. Besides, the growth in the assay on A549/ATCC NSCLC is 99.3%; in the assay with 786-0 renal, 112%; in the assay on DU-145 prostate it was 114%; in the assay with K-562 leukemia, 106%; with MALME-3M melanoma, 100%; with MDA-MB-231 breast it was 93.5%. The growth is 101% in the assay on RXF 393 renal; 99.8% with SF-268 CNS; 98.1% in the assay with SF-295 CNS; 98.3% in the assay with SF-539 CNS; 99.6% in the assay on UACC-257 melanoma; 111% in the assay on M14 melanoma.
For the compound `CCCCn1c(=O)c(-c2cc(-c3ccc(Cl)cc3)nc(-c3ccc(Cl)cc3)c2)cc2cc(C)ccc21`, the growth is 101% in the assay on NCI-H23 lung; 105% in the assay with NCI-H226 lung; 102% in the assay on HOP-62 NSCLC; 106% in the assay on NCI-H460 lung; 103% with HOP-92 NSCLC; 94.9% in the assay on NCI-H522 lung. Moreover, the growth is 98.2% in the assay with A549/ATCC NSCLC; 102% with 786-0 renal; 111% with COLO 205 colon; 112% in the assay with DU-145 prostate; 99.3% with K-562 leukemia; 105% with MALME-3M melanoma. Also, the growth in the assay on MDA-MB-231 breast is 92.8%; with RXF 393 renal, 105%; in the assay on SF-268 CNS it was 98%; in the assay with SF-295 CNS, 99.1%; in the assay with SF-539 CNS it was 97.9%; in the assay on UACC-257 melanoma it was 100%. The growth in the assay with M14 melanoma was 102%.
`CC1(C)C2CC1C1(/C=N\Nc3ccccc3)C(C2)C(C#N)(C#N)C1(C#N)C#N` (centres undefined): the growth in the assay on NCI-H23 lung is 85.1%; in the assay with NCI-H226 lung, 86.8%; in the assay on HOP-62 NSCLC, 86.1%; in the assay with NCI-H460 lung, 99%; with HOP-92 NSCLC it was 80.9%; with NCI-H522 lung it was 77.8%. Also, the growth with A549/ATCC NSCLC was 93.4%; in the assay with 786-0 renal, 100%; in the assay with COLO 205 colon, 115%; with DU-145 prostate it was 101%; in the assay with K-562 leukemia it was 84.9%; in the assay with MALME-3M melanoma, 97.7%. Further, the growth is 75.8% in the assay on MDA-MB-231 breast; 103% with RXF 393 renal; 86.3% in the assay on SF-268 CNS; 104% in the assay on SF-295 CNS; 107% in the assay with SF-539 CNS; 98.9% in the assay with UACC-257 melanoma. Also, the growth with M14 melanoma was 83.6%.
For the compound `c1ccc2cc(C[n+]3ccn(CCCCCCn4cc[n+](Cc5ccc6ccccc6c5)c4)c3)ccc2c1`, the growth with NCI-H23 lung is 30.5%; in the assay on NCI-H226 lung, 69.6%; in the assay with HOP-62 NSCLC it was 55.8%; with NCI-H460 lung it was 24.6%; in the assay on HOP-92 NSCLC, 59.9%; with NCI-H522 lung, 33.1%. Further, the growth was 83.6% in the assay on 786-0 renal; 27.9% in the assay on COLO 205 colon; 65.9% in the assay with DU-145 prostate; 28.3% in the assay on K-562 leukemia; 11.2% in the assay on MALME-3M melanoma; 84.1% with MDA-MB-231 breast. For the same compound, the growth with RXF 393 renal is 87.4%; in the assay on SF-268 CNS, 55.6%; in the assay with SF-295 CNS, 48.3%; in the assay on SF-539 CNS, 56.3%; with UACC-257 melanoma, 61.9%; with M14 melanoma it was 69.9%.
